# Measurements: ChEMBL document CHEMBL2218924, “A broad activity screen in support of a chemogenomic map for kinase signalling research and drug discovery” (Biochem J, 2013)
# Columns and labels:
# [1] = biological target: T1, Ephrin type-A receptor 3 (Homo sapiens) (UniProt P29320); conditions: at 10 µM
# T1 sequence (whole entry): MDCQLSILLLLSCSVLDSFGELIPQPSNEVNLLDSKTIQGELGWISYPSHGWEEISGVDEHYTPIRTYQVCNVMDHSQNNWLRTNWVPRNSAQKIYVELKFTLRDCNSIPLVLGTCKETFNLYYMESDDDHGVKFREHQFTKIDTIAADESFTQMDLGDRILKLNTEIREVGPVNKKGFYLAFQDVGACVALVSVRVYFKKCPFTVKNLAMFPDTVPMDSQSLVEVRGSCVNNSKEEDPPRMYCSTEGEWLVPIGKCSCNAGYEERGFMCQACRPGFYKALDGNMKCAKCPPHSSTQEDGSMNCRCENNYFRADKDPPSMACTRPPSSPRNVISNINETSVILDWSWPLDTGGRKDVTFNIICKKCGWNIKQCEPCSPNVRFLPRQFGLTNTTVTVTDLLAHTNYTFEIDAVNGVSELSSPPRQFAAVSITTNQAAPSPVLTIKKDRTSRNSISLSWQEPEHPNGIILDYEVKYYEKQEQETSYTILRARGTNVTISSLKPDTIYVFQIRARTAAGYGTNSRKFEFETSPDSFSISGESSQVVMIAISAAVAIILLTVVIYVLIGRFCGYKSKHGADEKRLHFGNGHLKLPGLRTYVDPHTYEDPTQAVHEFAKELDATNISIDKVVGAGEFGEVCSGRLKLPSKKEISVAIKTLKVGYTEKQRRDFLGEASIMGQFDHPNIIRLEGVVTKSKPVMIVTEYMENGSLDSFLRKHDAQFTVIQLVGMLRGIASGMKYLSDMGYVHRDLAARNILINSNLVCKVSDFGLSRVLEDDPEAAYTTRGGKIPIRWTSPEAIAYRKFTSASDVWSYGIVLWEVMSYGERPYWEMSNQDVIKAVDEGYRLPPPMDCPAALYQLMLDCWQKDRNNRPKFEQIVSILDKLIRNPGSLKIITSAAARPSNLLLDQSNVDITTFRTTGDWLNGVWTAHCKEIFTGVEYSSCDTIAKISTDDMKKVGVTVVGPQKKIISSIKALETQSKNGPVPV
# [2] = biological target: Ephrin type-A receptor 5 (Homo sapiens) (UniProt P54756); conditions: at 1 µM
# Chain of Ephrin type-A receptor 5 (Homo sapiens) (P54756 whole entry): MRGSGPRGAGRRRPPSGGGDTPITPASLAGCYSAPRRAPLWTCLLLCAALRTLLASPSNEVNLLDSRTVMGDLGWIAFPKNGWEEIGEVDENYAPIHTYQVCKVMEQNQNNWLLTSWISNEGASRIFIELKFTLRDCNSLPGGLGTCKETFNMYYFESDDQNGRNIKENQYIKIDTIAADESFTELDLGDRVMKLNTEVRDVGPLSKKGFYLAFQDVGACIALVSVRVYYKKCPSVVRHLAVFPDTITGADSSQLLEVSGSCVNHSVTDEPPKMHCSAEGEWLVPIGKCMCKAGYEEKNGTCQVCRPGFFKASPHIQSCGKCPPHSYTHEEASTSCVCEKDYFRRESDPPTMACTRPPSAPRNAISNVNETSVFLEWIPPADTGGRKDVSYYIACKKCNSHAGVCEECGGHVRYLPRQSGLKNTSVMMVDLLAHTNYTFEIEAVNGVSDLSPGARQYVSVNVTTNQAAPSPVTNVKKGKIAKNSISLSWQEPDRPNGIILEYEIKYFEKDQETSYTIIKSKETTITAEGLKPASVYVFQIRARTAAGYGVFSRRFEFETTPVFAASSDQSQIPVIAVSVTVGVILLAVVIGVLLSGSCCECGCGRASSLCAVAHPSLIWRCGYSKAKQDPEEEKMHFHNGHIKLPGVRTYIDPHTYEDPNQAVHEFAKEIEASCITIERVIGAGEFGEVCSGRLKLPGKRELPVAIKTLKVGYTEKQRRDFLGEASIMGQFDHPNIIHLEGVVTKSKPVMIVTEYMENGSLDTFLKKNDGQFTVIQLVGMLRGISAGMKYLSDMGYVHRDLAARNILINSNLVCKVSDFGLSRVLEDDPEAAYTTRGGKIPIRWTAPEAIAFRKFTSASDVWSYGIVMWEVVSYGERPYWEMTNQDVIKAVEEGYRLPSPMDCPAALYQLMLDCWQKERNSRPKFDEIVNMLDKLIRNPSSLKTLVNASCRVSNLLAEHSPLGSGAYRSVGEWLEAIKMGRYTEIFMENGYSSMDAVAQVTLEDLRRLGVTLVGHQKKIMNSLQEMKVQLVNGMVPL
# [3] = biological target: Ephrin type-A receptor 5 (Homo sapiens) (UniProt P54756); conditions: at 10 µM
# [4] = biological target: Ephrin type-A receptor 7 (Homo sapiens) (UniProt Q15375); conditions: at 1 µM
# Chain of Ephrin type-A receptor 7 (Homo sapiens) (Q15375 28-998 limits assumed): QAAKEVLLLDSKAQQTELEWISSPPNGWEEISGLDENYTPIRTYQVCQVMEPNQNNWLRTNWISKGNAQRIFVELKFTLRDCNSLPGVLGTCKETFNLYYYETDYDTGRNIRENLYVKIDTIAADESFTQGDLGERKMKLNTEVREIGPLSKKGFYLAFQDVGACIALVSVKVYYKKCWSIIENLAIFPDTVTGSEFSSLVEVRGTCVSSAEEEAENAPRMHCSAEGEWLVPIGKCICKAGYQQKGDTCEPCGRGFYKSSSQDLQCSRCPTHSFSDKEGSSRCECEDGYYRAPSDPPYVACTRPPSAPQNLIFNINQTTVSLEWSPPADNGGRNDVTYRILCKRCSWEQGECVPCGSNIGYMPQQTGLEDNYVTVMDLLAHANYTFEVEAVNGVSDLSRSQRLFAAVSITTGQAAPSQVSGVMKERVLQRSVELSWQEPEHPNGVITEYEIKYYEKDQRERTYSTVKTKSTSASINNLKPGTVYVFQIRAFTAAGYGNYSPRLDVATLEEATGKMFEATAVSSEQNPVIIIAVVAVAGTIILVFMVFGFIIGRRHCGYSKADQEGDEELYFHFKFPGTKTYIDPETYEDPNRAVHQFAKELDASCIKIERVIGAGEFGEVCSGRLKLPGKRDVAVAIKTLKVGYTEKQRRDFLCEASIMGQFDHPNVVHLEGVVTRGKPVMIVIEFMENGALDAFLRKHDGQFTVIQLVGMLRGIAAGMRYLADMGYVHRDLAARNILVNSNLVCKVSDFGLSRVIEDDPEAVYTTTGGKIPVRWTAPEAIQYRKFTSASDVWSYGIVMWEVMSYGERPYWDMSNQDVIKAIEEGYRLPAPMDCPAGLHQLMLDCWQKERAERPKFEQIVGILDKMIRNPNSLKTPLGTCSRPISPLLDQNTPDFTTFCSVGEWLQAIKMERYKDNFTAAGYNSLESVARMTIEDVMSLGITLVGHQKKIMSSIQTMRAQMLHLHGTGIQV
# [5] = biological target: Ephrin type-A receptor 7 (Homo sapiens) (UniProt Q15375); conditions: at 10 µM
# [6] = biological target: T2, Ephrin type-A receptor 8 (Homo sapiens) (UniProt P29322); conditions: at 1 µM
# T2 sequence (whole entry): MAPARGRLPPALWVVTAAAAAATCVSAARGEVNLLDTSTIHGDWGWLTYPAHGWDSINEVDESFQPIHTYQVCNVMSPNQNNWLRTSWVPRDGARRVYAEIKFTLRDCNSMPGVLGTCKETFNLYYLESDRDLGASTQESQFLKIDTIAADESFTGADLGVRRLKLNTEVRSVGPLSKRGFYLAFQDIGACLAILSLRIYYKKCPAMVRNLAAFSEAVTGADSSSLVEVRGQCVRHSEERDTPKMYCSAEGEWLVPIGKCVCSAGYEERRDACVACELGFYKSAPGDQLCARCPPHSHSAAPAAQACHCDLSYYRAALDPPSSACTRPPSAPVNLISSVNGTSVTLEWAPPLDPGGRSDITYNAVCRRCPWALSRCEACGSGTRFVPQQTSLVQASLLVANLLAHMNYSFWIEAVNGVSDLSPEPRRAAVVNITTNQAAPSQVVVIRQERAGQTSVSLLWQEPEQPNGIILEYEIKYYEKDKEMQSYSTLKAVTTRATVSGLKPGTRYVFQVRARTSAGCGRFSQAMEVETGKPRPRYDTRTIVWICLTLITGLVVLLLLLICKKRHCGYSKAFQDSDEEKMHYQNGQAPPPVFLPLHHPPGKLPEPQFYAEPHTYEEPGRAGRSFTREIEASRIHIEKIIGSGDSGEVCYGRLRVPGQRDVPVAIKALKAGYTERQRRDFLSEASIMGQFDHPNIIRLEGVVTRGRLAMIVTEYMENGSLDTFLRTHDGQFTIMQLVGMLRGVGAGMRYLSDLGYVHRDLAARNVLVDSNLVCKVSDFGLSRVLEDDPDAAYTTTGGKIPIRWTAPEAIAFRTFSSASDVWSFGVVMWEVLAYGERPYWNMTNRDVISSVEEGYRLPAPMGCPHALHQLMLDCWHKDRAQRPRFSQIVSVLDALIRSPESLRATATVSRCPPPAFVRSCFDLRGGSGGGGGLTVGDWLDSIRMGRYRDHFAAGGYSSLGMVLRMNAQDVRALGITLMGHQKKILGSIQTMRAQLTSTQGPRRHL
# [7] = biological target: T2, Ephrin type-A receptor 8 (Homo sapiens); conditions: at 10 µM
# [8] = biological target: T3, Ephrin type-B receptor 1 (Homo sapiens) (UniProt P54762); conditions: at 10 µM
# T3 sequence (whole entry): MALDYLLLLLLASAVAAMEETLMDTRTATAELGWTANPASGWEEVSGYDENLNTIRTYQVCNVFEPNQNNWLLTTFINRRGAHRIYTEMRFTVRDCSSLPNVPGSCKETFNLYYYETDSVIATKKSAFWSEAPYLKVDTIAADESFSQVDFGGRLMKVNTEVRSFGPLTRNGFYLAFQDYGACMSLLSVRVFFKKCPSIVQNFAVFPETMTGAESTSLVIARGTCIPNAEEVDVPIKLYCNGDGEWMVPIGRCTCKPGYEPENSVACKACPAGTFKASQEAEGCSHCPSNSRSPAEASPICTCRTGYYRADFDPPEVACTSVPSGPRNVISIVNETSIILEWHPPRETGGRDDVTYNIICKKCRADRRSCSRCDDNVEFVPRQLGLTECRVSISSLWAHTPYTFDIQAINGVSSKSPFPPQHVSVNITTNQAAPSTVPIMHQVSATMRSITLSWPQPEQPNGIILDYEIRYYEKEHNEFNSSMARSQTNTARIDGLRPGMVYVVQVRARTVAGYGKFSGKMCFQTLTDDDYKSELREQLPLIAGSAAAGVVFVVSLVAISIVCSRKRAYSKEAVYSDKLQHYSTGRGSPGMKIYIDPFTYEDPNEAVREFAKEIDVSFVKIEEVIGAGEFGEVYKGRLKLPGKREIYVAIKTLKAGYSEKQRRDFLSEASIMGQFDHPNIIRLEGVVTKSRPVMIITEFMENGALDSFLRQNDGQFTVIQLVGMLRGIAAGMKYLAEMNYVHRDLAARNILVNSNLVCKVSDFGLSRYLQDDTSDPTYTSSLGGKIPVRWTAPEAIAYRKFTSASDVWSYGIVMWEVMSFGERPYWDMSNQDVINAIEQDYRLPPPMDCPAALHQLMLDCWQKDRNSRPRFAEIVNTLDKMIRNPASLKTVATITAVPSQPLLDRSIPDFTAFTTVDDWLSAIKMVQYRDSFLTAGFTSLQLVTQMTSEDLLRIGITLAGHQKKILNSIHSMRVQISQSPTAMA
# [9] = biological target: T4, Ephrin type-B receptor 4 (Homo sapiens) (UniProt P54760); conditions: at 1 µM
# T4 sequence (whole entry): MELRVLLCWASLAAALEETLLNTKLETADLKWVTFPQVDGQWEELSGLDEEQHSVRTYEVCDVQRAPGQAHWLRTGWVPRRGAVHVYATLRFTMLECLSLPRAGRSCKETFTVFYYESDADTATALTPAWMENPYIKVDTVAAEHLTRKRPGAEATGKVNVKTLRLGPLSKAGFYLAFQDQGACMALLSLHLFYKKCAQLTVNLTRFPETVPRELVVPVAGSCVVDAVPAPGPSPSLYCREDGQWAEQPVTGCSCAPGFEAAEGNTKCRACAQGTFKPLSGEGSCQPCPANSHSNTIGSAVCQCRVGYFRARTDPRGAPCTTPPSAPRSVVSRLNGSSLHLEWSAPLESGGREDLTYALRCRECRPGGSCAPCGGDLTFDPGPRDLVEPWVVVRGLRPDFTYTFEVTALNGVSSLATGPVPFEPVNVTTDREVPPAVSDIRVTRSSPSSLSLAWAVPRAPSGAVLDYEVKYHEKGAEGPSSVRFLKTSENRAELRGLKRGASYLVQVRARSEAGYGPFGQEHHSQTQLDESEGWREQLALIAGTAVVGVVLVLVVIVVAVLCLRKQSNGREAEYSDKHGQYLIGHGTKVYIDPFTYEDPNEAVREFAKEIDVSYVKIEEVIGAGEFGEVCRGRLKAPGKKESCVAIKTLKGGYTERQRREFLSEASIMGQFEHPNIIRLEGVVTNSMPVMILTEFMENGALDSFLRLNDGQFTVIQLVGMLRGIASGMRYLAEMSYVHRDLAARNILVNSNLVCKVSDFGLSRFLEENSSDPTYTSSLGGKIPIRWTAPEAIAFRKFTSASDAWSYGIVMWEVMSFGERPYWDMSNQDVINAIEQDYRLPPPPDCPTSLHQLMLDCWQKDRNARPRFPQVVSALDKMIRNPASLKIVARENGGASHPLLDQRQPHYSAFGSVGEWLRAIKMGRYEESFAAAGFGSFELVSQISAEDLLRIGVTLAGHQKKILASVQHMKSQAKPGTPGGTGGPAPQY
# [10] = biological target: T4, Ephrin type-B receptor 4 (Homo sapiens); conditions: at 10 µM
# [11] = biological target: Focal adhesion kinase 1 (Homo sapiens) (UniProt Q05397); conditions: at 1 µM
# Chain of Focal adhesion kinase 1 (Homo sapiens) (Q05397 2-1052 limits assumed): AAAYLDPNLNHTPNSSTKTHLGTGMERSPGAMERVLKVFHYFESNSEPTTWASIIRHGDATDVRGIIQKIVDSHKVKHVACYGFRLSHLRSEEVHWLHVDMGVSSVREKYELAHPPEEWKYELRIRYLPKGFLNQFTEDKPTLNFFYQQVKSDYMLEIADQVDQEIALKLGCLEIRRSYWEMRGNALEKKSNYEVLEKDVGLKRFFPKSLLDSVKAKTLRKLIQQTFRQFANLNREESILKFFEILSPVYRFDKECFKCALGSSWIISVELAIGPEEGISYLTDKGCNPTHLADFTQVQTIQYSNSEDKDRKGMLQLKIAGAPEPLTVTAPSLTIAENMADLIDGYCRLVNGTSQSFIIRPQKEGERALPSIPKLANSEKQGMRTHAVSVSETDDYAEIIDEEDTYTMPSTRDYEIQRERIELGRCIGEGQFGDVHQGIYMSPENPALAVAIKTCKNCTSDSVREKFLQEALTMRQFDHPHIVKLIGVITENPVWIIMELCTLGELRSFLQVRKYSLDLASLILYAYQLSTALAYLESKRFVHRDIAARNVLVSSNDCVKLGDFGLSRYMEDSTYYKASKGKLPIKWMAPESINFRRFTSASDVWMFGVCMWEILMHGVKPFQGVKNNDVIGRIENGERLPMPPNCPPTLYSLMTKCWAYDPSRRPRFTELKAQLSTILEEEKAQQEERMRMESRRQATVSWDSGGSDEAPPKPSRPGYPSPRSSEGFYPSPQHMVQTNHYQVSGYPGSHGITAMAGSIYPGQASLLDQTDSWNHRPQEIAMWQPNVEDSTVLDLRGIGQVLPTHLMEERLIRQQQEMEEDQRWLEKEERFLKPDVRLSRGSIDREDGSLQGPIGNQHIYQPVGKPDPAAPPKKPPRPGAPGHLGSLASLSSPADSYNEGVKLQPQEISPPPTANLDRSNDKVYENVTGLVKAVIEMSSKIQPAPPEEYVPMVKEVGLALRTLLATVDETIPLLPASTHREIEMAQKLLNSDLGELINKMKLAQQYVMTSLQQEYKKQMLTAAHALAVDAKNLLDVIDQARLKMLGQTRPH
structure (smiles),measurement,setting,value
O=C1C(Cl)=C(N2C(=O)CCC2=O)C(=O)c2ccccc21,residual activity,[1],89%
same,residual activity,[2],119%
same,residual activity,[3],96%
same,residual activity,[4],99%
same,residual activity,[5],92%
same,residual activity,[6],96%
same,residual activity,[7],92%
same,residual activity,[8],93%
same,residual activity,[9],93%
same,residual activity,[10],81%
same,residual activity,[11],93%
